Among the data in PubChem BioAssay AID720648 (The Scripps Research Institute Molecular Screening Center, 2013) are inhibition values, retold here.

Molecules are shown by their SMILES. “And” between values parts separate entries of the source, which are not always exact repeats. Equal values may be shown once. Out of some 370,000 compounds screened, about 3,100 (0.84%) were called active.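 How the source made its calls: active means inhibition above the mean of compounds lying between control limits plus 3 SD, set per campaign (cut at about 8.5% in these data); inactive means the rest.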 This excerpt belongs to a sample that is enriched for actives. Where a structure was tested more than once in an assay, its records may differ in their call.

Chain of Disintegrin and metalloproteinase domain-containing protein 17 (Homo sapiens) (P78536 215-824 limits assumed): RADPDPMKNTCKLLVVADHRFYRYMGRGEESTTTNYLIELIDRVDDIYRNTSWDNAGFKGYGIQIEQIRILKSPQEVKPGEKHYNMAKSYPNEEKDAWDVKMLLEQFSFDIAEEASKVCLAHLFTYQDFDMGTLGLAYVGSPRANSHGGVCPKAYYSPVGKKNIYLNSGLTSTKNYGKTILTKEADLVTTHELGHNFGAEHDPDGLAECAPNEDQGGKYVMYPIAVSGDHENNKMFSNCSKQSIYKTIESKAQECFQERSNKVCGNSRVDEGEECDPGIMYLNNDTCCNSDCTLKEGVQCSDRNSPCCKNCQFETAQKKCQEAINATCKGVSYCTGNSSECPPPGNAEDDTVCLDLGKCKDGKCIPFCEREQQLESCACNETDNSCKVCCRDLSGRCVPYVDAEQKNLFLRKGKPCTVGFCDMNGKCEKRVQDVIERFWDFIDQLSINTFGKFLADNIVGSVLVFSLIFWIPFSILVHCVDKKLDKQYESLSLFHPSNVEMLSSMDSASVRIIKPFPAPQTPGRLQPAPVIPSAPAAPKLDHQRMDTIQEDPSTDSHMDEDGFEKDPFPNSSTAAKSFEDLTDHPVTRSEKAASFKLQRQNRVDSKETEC

This experiment has as its target Disintegrin and metalloproteinase domain-containing protein 17 (Homo sapiens) (UniProt P78536). Put plainly: ADAM17 inhibitors, primary screen, biochemical, QFRET (AID 720648).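 Further: 0% = DMSO-only wells as the low control.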 The note with it: recombinant ADAM17, EDANS/DABCYL FRET peptide cleavage; at 6.95 µM; stronger effect = higher value.
By inhibition is commonly meant the drop in the measured response relative to a control, in per cent. For the compound `CCOc1ccccc1NC(=O)NC1CCCCCCC1`, the inhibition is 2.55% (inactive).

On to `O=C1CCC2(CCC(c3ccc(Cl)cc3)CC2)N1CCO` (centres undefined), for which the inhibition was 1.61% (inactive). Consider `COC(=O)C1CN(CC(C)C)CCS(=O)(=O)N1Cc1ccc(C)cc1` (centres undefined), for which the inhibition is -8.74% (inactive). On to `O=C(NC1CCCCN(Cc2cccc(C(F)(F)F)c2)C1=O)c1ccccc1I` (centres undefined), for which the inhibition was -0.37% (inactive).

On to `N/C(Cc1ccc([N+](=O)[O-])cc1)=N\OC(=O)C1CCCCC1`, for which the inhibition is -3.25% (inactive).

Regarding `CC(C)c1ccc(S(=O)(=O)N2CCN(C(C)C(=O)NC3CCCC3)CC2)cc1` (centres undefined), the inhibition was 0.12% (inactive). For the compound `COc1ccc(-c2ccc(CN3C(CC(C)C)C(=O)N(Cc4cn(CC5CCCCC5)nn4)CCS3(=O)=O)cc2)cc1` (centres undefined), the inhibition was 9.87% (active). With `C=CC[C@@H](CC(=O)N[C@H](CO)Cc1ccccc1)C(=O)N[C@@H](COC(=O)[C@@H](CC=C)Cc1ccc(F)cc1)Cc1c[nH]c2ccccc12` the figure was -0.68% (inactive); with `Cn1nc(C(F)(F)F)c(-c2ccc(F)cc2)c1NC(=O)CSCC(=O)O`, -2.02% (inactive). With `COc1ccc(C(=O)OCCN2CCN(C3CN(Cc4cn(Cc5ccccc5F)nn4)S(=O)(=O)C3)CC2)cc1OC` (centres undefined) the figure was -4.52% (inactive); with `CCOC(=O)c1c(S(=O)(=O)Nc2cccc(Cl)c2)c(C)n(C)c1C`, -9.22% (inactive). With `CCN1C(=O)[C@H]2[C@@H](c3ccc(C(F)(F)F)cc3)N[C@]3(CCCN(Cc4ccc(Br)cc4)C3=O)[C@H]2C1=O` the figure was 0.02% (inactive); with `O=c1c(-c2ccc(Cl)cc2)[n+]([O-])c2ccccc2n1OCc1nc2ccccc2[nH]1`, -12.2% (inactive). Regarding `O=C(COC(=O)c1ccccn1)Nc1cccc2ccccc12`, the inhibition was -0.52% (inactive). As to `COc1ccc(C2Nc3ccccc3C(=O)N2Cc2cccs2)cc1COc1c(C)cccc1C` (centres undefined), the inhibition is -93.1% (inactive).

Turning to `Cc1ccc(Cn2nnc3c(=O)[nH]c(C4CCN(S(=O)(=O)/C=C/c5ccccc5)CC4)nc32)cc1`, the inhibition is 8.9% (active). Turning to `O=C(OCC(=O)N1CCN(C(=O)c2ccco2)CC1)c1cccc(O)c1`, the inhibition is -3.62% (inactive). For the compound `CCOc1ccc(CCNC(=O)COC(=O)C2CCN(c3ccc(C(F)(F)F)cn3)CC2)cc1OCC`, the inhibition was -1.24% (inactive).

In the case of `O=C(NCc1ccccc1)C1=C[C@@H](c2ccc(C(F)(F)F)cc2)C[C@@H](OCc2ccc(CO)cc2)O1`, the inhibition was 10.7% (active). In the case of `CCCCNC(=O)C[C@H]1C(=O)N(Cc2ccc(OC)cc2)C2=CCCC[C@@]21C(=O)OCC` it was -4.97% (inactive); in that of `CCCCCCN1C[C@@H](O)[C@H](n2cc(COC(=O)c3ccccc3)nn2)C[C@@H]1c1ccc(Cl)cc1`, -1.65% (inactive); in that of `CSc1ccc(CNC(=O)c2ccc(NC(=O)C3=CSCCO3)cc2)cc1`, 0.22% (inactive). For `O=S(=O)(Oc1ccccc1C(=S)N1CCOCC1)c1ccc(Cl)cc1`, the inhibition is -1.11% (inactive). Turning to `COc1ccc(C(=O)C2CCCN(C(=O)c3cnsn3)C2)c(C)c1` (centres undefined), the inhibition is -4.24% (inactive). `COc1cc(C2CC(=O)N3CN(Cc4ccccc4)CSC3=C2C#N)ccc1OCc1ccccc1` (centres undefined): the inhibition was 10.2% (active). Consider `CCOc1ccc(-n2c(SCC(=O)Nc3cc(C)c(NC(=O)c4ccccc4)cc3OC)nnc2-c2cccc(Cl)c2)cc1`, for which the inhibition is 6.75% (inactive). For the compound `COc1ccc(C(=O)C2CCCN(C(=O)c3ccc(OC)o3)C2)c(C)c1` (centres undefined), the inhibition is -0.93% (inactive). Take `COc1cc(/C=C/C(=O)n2cnc3ccccc32)cc(OC)c1OC`: the inhibition is -11.9% (inactive).

On to `COC(=O)CC1CCc2cc(C)cc(C(CC(C)C)NC(=O)[C@H](CC(C)C)NC(=O)OCc3ccccc3)c2O1` (some centres undefined), for which the inhibition is -2.33% (inactive).

With `O=C(CN1CCCc2ccccc21)NCc1ccc(F)cc1`, the inhibition was 1.67% (inactive). Regarding `COC(=O)[C@H](C(C)C)N1CCc2nnn(Cc3ccc(C)cc3)c2-c2ccccc2S1(=O)=O`, the inhibition was 2.97% (inactive).

As to `COc1ccc(C(CNC(=O)c2cc(S(=O)(=O)Nc3cccc(C)c3)ccc2C)N2CCCC2)cc1` (centres undefined), the inhibition was 10.3% (active). With `C=CCN1C(=O)[C@H](CC(=O)N2CCN(C(=O)OCC)CC2)[C@@]2(C(=O)OCC)CCCC=C12`, the inhibition was -4.33% (inactive). In the case of `COC(=O)[C@]12C[C@H](CC(=O)N3CCOCC3)C(=O)N(Cc3ccc(Cl)cc3Cl)C1=C[C@H](C(C)C)O[C@@H]2C1CC1`, the inhibition was -2% (inactive). With `COc1cccc(CNC(C)C(=O)Nc2ccc(S(=O)(=O)N3CCCC3)cc2)c1` (centres undefined), the inhibition was -0.82% (inactive). With `COc1ccc(C(=O)C2CCCN(S(=O)(=O)c3cccc(C)c3)C2)c(C)c1` (centres undefined), the inhibition is 12.6% (active). `COP(=O)(O)CNC(=O)OCc1ccccc1`: the inhibition was 1.95% (inactive). On to `COc1ccc(C(=O)NC2CC(C)(C)NC(C)(C)C2)cc1OC`, for which the inhibition is -2.12% (inactive). `CCN1C(=O)C(CC(=O)Nc2cc(C)ccc2C)SC1=Nc1ccc(S(N)(=O)=O)cc1` (centres undefined): the inhibition was 9.07% (active). As to `CN[C@H]1C[C@H]2c3cc(N4CCOCC4)ccc3CCN2C[C@H]1[C@H](C)O`, the inhibition was -6.65% (inactive). As for `CN(C)S(=O)(=O)c1cccc(NC(=O)COC(=O)/C=C/c2cccs2)c1`, the inhibition was -0.31% (inactive). In the case of `COc1cc(NC(=O)CCS(=O)(=O)c2ccc3c(c2)oc(=O)n3C)cc(OC)c1` it was 8.71% (active); in that of `O=C(NCCc1c[nH]c2ccccc12)OCc1cn(-c2c(F)cccc2F)nn1`, -1.78% (inactive). As to `O=C(CCCCCN1C(=O)C2C3C=CC(C3)C2C1=O)Nc1ccccc1` (centres undefined), the inhibition was 4.34% (inactive). With `Cc1ccccc1CS(=O)(=O)Cc1ccc(C(=O)Nc2ccc(Cl)cc2)o1` the figure was -7.43% (inactive). Turning to `COc1ccc(S[C@]2(C(=O)N(C)C)CC(=O)N(c3ccc(OC)cc3)[C@@H]2c2ccc(OC)cc2)cc1`, the inhibition is 3.23% (inactive). In the case of `O=C(CC1SC(=Nc2ccccc2)N(Cc2ccccn2)C1=O)Nc1cccc(Cl)c1` (centres undefined) it was 9.62% (active). With `C=C(C)C1CC23C(=O)C4(C(=O)c5ccccc5)C[C@@]5(C)CCC(CC2C1(C)C)(C4=O)C35OC` (some centres undefined), the inhibition was -2.35% (inactive). For `Cc1ccccc1C(=O)O`, the inhibition was -1.22% (inactive). In the case of `CC(=O)OCCN1CCCC12CCC(c1ccccc1)CC2` (centres undefined) it was -1.85% (inactive). For the compound `Cc1ccc(-c2nc(CS(=O)(=O)CC(=O)NCc3ccc4c(c3)OCO4)c(C)o2)cc1`, the inhibition was -1.45% (inactive). Take `O=C(Nc1cc(-c2ccccc2)nn1-c1ccccc1F)c1ccc([N+](=O)[O-])cc1`: the inhibition is 2.52% (inactive). For the compound `Cc1ccc(OCCOCCOc2ccc(Br)cc2/C=N\NC(=O)c2ccncc2)cc1`, the inhibition was 10% (active). With `C=CCN1[C@@H](Cc2ccccc2)COc2cccc(N3CCSCC3)c2S1(=O)=O` the figure was -1.76% (inactive); with `Cc1cc(NS(=O)(=O)c2ccc(NC(=O)CSc3nnc(-c4ccc(C(C)(C)C)cc4)n3Cc3ccco3)cc2)nc(C)n1`, 0.8% (inactive); with `O=C(c1c[nH]c2ccccc12)N1CCC(Oc2cccnc2)CC1`, 1.77% (inactive). For the compound `CCOC(=O)N1CCN(C(=O)C[C@H]2C[C@@]3(C(=O)OC)C(=C[C@H](C(C)(C)C)O[C@@H]3C)N(Cc3ccc(Cl)cc3Cl)C2=O)CC1`, the inhibition is 2.67% (inactive). As to `CC(C)Oc1ccc(C2NC(=O)NC2=O)cc1` (centres undefined), the inhibition was -3.2% (inactive). For the compound `COC(=O)[C@]12C[C@H](CC(=O)NCCc3ccccc3OC)C(=O)N(Cc3ccco3)C1=C[C@H](C(C)C)O[C@@H]2C1CC1`, the inhibition is -2.62% (inactive).

In the case of `COC(C(=O)NCc1ccccc1C)c1ccccc1` (centres undefined), the inhibition was -5.21% (inactive). `COc1ccc(C(=O)OCC(=O)NC(=O)CCSc2ccccc2)cc1`: the inhibition was 0.55% (inactive). In the case of `CCOc1ccc(N2C(=O)CC(N(CCc3ccc(OC)c(OC)c3)C(=S)Nc3ccccc3)C2=O)cc1` (centres undefined) it was 9.32% (active) and 1.43% (inactive); in that of `Cc1cccc(OCCC(=O)OCc2csc(CC(=O)Nc3ccccc3C)n2)c1`, -0.41% (inactive); in that of `CC(c1c[nH]c2ccccc12)c1c(-c2ccccc2)n(C)c2ccccc12` (centres undefined), -2.38% (inactive). Regarding `O=C(NN1C(=O)C2C3C=CC(C4CC34)C2C1=O)c1ccc(Cl)cc1` (centres undefined), the inhibition is -30.5% (inactive). With `c1csc(-c2nnc(SCc3nc4ccccc4[nH]3)o2)c1`, the inhibition is -10.2% (inactive). Take `Cc1ccc(-c2n[nH]c(=S)n2/N=C/c2cc3c(cc2[N+](=O)[O-])OCO3)cc1`: the inhibition is 8.7% (active). Take `CCOC(=O)c1cccc(NC(=O)CN(C)S(=O)(=O)c2ccc(-c3cocn3)s2)c1`: the inhibition is 9.31% (active). For `CCOC(=O)C1CCN(C(=O)C(C)(C)NC(=O)Nc2ccccc2Cl)CC1`, the inhibition was -3.66% (inactive).

As to `COC(=O)c1c(C)[nH]c(C(=O)NCCc2ccc(S(N)(=O)=O)cc2)c1C`, the inhibition is -14.5% (inactive). In the case of `Cn1c(=O)c2sccc2n(Cc2ccc(Br)cc2)c1=O`, the inhibition is 0.1% (inactive). For `COc1ccc(-c2cnc3c(c2)C(=O)N([C@H](C)CO)C[C@@H](C)[C@H](CN(C)Cc2ccccc2)O3)cc1`, the inhibition is 2.22% (inactive). In the case of `Cc1cc(NC(=O)c2ccccc2C)no1`, the inhibition was -1.75% (inactive).

As for `COC(=O)[C@]12C[C@H](CC(=O)NCc3ccccc3)C(=O)N(Cc3ccccc3)C1=C[C@H](COCc1ccccc1)O[C@@H]2C`, the inhibition was 1.65% (inactive). Take `C=CCN1[C@H](CC(C)C)COc2cccc(N3CCCC3)c2S1(=O)=O`: the inhibition was -8.01% (inactive). In the case of `COC(=O)c1cccc(NS(C)(=O)=O)c1` it was -1.45% (inactive). As to `COc1ccccc1C(=O)NC(=S)NC12CC3CC(CC(C3)C1)C2`, the inhibition is -0.66% (inactive). With `C=C1C(C(C)C)N(C)C2=NC(c3ccccc3)CC(=O)N12` (centres undefined) the figure was -5.62% (inactive); with `COc1ccc(C(=O)Nc2ccc(C3(C#N)CCCC3)cc2)cc1OC`, 8.73% (active).
